KB-V1 cytotox = qHTS assay for MDR1-selective chemotherapeutics: Primary screen using the drug-selected MDR subline cells KB-V1. KB-V1 MDR cells viability, CellTiter-Glo, 72 h. Potency, µM (titrated, usually from 46.1 µM), most hits filed as cytotoxic. 400,000 tested, 3.4% active. AID 1347076, 2019; also: nearly all actives have a fitted effect of over 60% in size
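Cytotoxicity via CellTiter-Glo luminescence after 72 h compound exposure at 37 degrees C. Cells: drug-selected KB-V1 line, DMEM phenol-red free plus 10% FBS. Compounds tested at multiple concentrations; normalized data fitted to concentration-effect curves.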
DRD3 agonist = qHTS of D3 Dopamine Receptor Agonist: qHTS; D(3) dopamine receptor (Homo sapiens), P35462; D3R DiscoveRx beta-arrestin cells, luminescence, 90 min; max activation, %; 410,000 tested, 0.58% active; AID 652048, 2013; in the data active = max activation above about 30%
Target sequence (P35462 whole entry, looked up): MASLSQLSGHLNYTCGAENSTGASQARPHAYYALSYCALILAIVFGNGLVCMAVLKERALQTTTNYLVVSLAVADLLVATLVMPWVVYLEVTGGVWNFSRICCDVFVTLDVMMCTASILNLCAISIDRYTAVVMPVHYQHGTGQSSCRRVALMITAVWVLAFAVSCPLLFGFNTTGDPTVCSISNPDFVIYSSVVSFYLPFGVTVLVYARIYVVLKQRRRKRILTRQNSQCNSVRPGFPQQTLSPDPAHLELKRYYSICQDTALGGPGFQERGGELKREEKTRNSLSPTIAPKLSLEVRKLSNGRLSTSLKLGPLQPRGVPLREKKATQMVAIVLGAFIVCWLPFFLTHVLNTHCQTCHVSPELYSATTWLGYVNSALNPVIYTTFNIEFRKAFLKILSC
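Agonist-mode cell screen: cells plated at 1500/well and incubated overnight at 37 °C, then exposed to library compounds for 90 min at 37 °C. Detection reagent was added for 30–60 min at room temperature, and luminescence was read.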
KB-3-1 cytotox = qHTS assay for MDR1-selective chemotherapeutics: Primary screen using the parental adenocarcinoma cell KB-3-1; KB-3-1 viability, CellTiter-Glo ATP luminescence, 72 h; Potency, µM (doses to about 46.1 µM), usual class: cytotoxic; 400,000 tested, 1.4% active; AID 1347075, 2019; also: nearly all actives have a fitted effect of over 60% in size
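Cytotoxicity measured as CellTiter-Glo luminescence after 72 h at 37 C. Compound titrations were pinned onto drug-naive KB-3-1 parental adenocarcinoma cells grown in DMEM with 10% FBS, and normalized data fitted to concentration-response curves.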
SW480 rerep = A quantitative high throughput screen for small molecules that induce DNA re-replication in SW480 colon adenocarcinoma cells. SW480 DNA re-replication, Hoechst DNA content imaging, 48 h. Potency, µM (doses to about 46.1 µM), usual class: activators. 340,000 tested, 1.8% active; also: nearly all actives have a fitted effect of over 55% in size
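Quantitative HTS format with DMSO vehicle controls; 48 hr drug incubation at 37 C, then 40 min Hoechst staining and scanning imager measurement at 405 nm excitation.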
MCF10A rereplic = A quantitative high throughput screen for small molecules that induce DNA re-replication in MCF 10a normal breast cells; MCF 10A DNA re-replication, Hoechst nuclear intensity, 48 h; Potency, µM (series often up to 46.1 µM), hits mostly activators; 350,000 tested, 2.9% active; AID 624296, 2012; also: nearly all actives have a fitted effect of over 50% in size
D3 antag = qHTS of D3 Dopamine Receptor Antagonist: qHTS | D(3) dopamine receptor (Homo sapiens), P35462 | D3R cells, DiscoveRx beta-arrestin luminescence, antagonist mode; hits give low values | max response, negative = inhibition, % | 360,000 tested, 2.5% active | AID 652054, 2013; in the data active = max response below about -50%; inconclusive = no clear call, values can overlap the other calls
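Cells expressing the human receptor were seeded at 1500 cells/well, incubated overnight at 37 degrees C in 5% CO2, then exposed to library compounds with dopamine controls for 90 minutes at 37 degrees C before luminescent detection.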
A number is an active result; – = inactive; ? = inconclusive; · = not tested or not shown; [ ] = another dose, or the depositor's remark. An excerpt weighted towards active compounds, which were near 8.9% of everything screened. Unless noted, calls follow the shape of the dose curve; as a rule, active = well fitted curve in the direction sought with a large enough effect; inconclusive = small, poorly fitted or top-dose-only effect, or another doubt; inactive = no such curve, though single readings can be large; an effect the other way counts as inactive or inconclusive.

SMILES | KB-V1 cytotox | DRD3 agonist | KB-3-1 cytotox | SW480 rerep | MCF10A rereplic | D3 antag
CC1=C(C(=O)OCc2ccc3c(c2)OCO3)C(c2ccc(Cl)cc2)NC(=O)N1 (centres undefined) | 11.6µM | – | ? | – | ? | –
N#C/C(=C(\O)c1cc(Cl)sc1Cl)c1nc2ccccc2[nH]1 | – | – | – | ? | 21µM | –
CCCN1C2CCCC1CC(NC(=S)Nc1cc(C)cc(C)c1)C2 (centres undefined) | – | – | – | – | – | –
O=S(=O)(NC1CCCCC1)c1ccc(Cl)s1 | ? | – | – | ? | 21µM | –
CCN1CCN(Cc2ccc(NC(=O)c3ccc(C)c(NC(=O)c4ccc5n[nH]nc5c4)c3)cc2C(F)(F)F)CC1 | – | – | – | – | – | ?
CC(=O)N(Cc1ccc(F)cc1)C1=C(NCCc2ccccc2)C(=O)c2ccccc2C1=O | ? | – | 8.2µM | 6.3µM | ? | -54
Cc1ccc(Nc2c([N+](=O)[O-])c(=O)oc3ccccc23)cc1 | ? | – | ? | ? | ? | –
O=C(CN1CCN(C(c2ccccc2)c2ccccc2)CC1)NC(=O)NCc1ccco1 | 2.31µM | – | – | ? | – | –
COc1cc(-c2cc(OC)c3c(C)oc(C)c3c(=O)c2)ccc1OC(=O)c1ccccc1F | · | – | · | · | · | ·
CCOC(=O)Nc1ccc2c(c1)ncn2C1CCCCC1 | 18.4µM | – | – | – | – | –
CC(=O)c1cccc(CN2CCC(CO)(CCOc3ccccc3)CC2)c1 | – | – | – | – | ? | –
Cc1cc(-c2nc3ccccc3o2)c2ccccc2n1 | 13µM | – | – | – | – | ?
COc1ccc(-n2c(=O)c3ccccc3n(CC(=O)NCCc3ccccc3)c2=O)c(OC)c1 | ? | – | – | · | · | ·
O=c1[nH]nc(Cc2ccccc2)c2ccccc12 | – | – | – | – | ? | –
COc1cc(C)ccc1OCC(=O)Nc1ccccc1N1CCOCC1 | 5.8µM | – | – | – | – | –
Cc1ccccc1N(C)S(=O)(=O)c1ccc2[nH]cc(C(=O)NCC3CCCO3)c(=O)c2c1 (centres undefined) | – | – | ? | – | – | -69.3
Cc1ccc(CN2CCN(/N=C/c3ccc(O)c(O)c3)CC2)cc1 | – | – | – | – | – | -64
COc1cc(Cn2c3ccc(NC(=O)CCc4ccc(O)cc4)cc3c(=O)n2C)ccc1F | – | – | 5.8µM | · | · | –
CCOC(=O)Cn1c(=O)n(CC2CCCO2)c2nc(-c3cc(OC)ccc3OC)nc(C(N)=O)c21 (centres undefined) | ? | – | – | · | · | ·
CCC(C)NC(=O)Cn1c(=O)n(-c2ccc(OC)c(OC)c2)c(=O)c2ccccc21 (centres undefined) | – | – | – | · | · | ·
O=C(c1ccco1)N1CCN(CCCCOc2cccc3ccccc23)CC1 | ? | 37.6 | ? | ? | – | ?
COc1ccc(OCC(O)CNC(C)c2ccccc2)cc1 (centres undefined) | – | – | – | – | – | –
CCCCOC(=O)C[N+](C)(C)CCOC1CC2CCC1(C)C2(C)C (centres undefined) | – | – | – | – | – | –
COc1cc(OC)c(N(C)C(=O)c2c(C)oc3ncn(CC(C)C)c(=O)c23)cc1Cl | – | – | – | · | · | ·
Cc1ccc(S(=O)(=O)N2CCn3cccc3C2C)cc1 (centres undefined) | 13µM | – | – | – | ? | –
SMILES | KB-V1 cytotox | DRD3 agonist | KB-3-1 cytotox | SW480 rerep | MCF10A rereplic | D3 antag
COC(=O)c1cc(OC)c(OC)cc1NC(=O)c1ccc(C)cc1 | 3.3µM | – | – | – | – | –
CN(CC#CC1(O)c2ccccc2-c2ccccc21)Cc1ccccc1 | 8.2µM | – | – | – | – | –
Cc1ccc(NC(=O)CCC(=O)N2Cc3ccccc3Oc3ncccc32)cc1F | – | – | – | · | · | ·
Cc1ccc(NC(=O)NCc2nc3ccccc3n2C)cc1 | – | – | – | 21µM | ? | –
COc1cc(C(=O)Nc2nc3ccccc3s2)ccc1OCc1c(C)noc1C | – | – | ? | 16µM | ? | –
O=C(Cn1cnc2c(cnn2-c2ccc(Cl)cc2)c1=O)N1CCN(c2ccccc2)CC1 | 5.17µM | – | – | – | – | –

Assay outcomes (PubChem)
